Data: PubChem BioAssay (NCI)
About 79,000 compounds went through this panel and 15% of them were active in at least one assay; those are over-represented in the sample as a whole. A number with no mark means an inactive call. Active and inactive are the calls of the source. No stated cut-off is given here; in the data, active means growth inhibition above about 70%; inactive means the rest.

Experiments:
[1] = NCI Yeast Anticancer Drug Screen. Data for the rad50 strain (AID 155);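 further: 0% = growth of vehicle-only cultures of the same strain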; conditions: S. cerevisiae rad50 strain growth inhibition, hits give high values
In short: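 Inhibition values express reduced yeast growth in compound-treated cultures relative to vehicle-treated controls.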

[2] = NCI Yeast Anticancer Drug Screen. Data for the mec2-1 strain (AID 157); conditions: S. cerevisiae mec2-1 strain, hits give high values
In short: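 Strain: mec2-1 (DNA repair/cell cycle alteration). Compound exposure, then growth measured; inhibition expressed relative to vehicle.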

[3] = NCI Yeast Anticancer Drug Screen. Data for the sgs1 mgt1 strain (AID 161);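 further: 0% = growth of cultures given vehicle only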; conditions: S. cerevisiae sgs1 mgt1 strain, hits give high values
In short: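 Inhibition of yeast growth, normalised to vehicle-treated controls, is reported for a strain bearing genetic alterations in DNA damage repair.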

[4] = NCI Yeast Anticancer Drug Screen. Data for the cln2 rad14 strain (AID 165);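 further: 0% = growth equal to vehicle treated cultures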; conditions: S. cerevisiae cln2 rad14 strain, hits give high values
In short: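 Compounds are applied to the cln2 rad14 yeast strain, and growth is then compared with that of vehicle-treated cultures to give inhibition.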

[5] = NCI Yeast Anticancer Drug Screen. Data for the bub3 strain (AID 167); conditions: S. cerevisiae bub3 mutant strain, hits give high values
In short: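 Steps: expose the mutant yeast strain to compound; grow alongside vehicle-treated cultures; measure growth; express inhibition against the vehicle cultures.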

[6] = NCI Yeast Anticancer Drug Screen. Data for the mlh1 rad18 strain (AID 175); conditions: S. cerevisiae mlh1 rad18 strain growth inhibition, hits give high values
In short: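 Read-out is yeast growth inhibition, calculated against vehicle-only controls. The compound was applied to a strain engineered with DNA damage repair alterations.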

[7] = at 5.0 µM (retest, dose inferred, filed as 0.5)
[8] = at 50.0 µM (retest, dose inferred, filed as 5.0)

Structure (SMILES)	growth inhibition [1, 7]	growth inhibition [1, 8]	growth inhibition ([1]; at 50.0 µM)	growth inhibition [2, 7]	growth inhibition [2, 8]	growth inhibition ([2]; at 50.0 µM)	growth inhibition [3, 7]	growth inhibition [3, 8]	growth inhibition ([3]; at 50.0 µM)	growth inhibition [4, 7]	growth inhibition [4, 8]	growth inhibition ([4]; at 50.0 µM)	growth inhibition [5, 7]	growth inhibition [5, 8]	growth inhibition ([5]; at 50.0 µM)	growth inhibition [6, 7]	growth inhibition [6, 8]	growth inhibition ([6]; at 50.0 µM)
CCCCCCCCCCCCCCCC(=O)NCC[N+](CC)(CC)Cc1ccc(C[N+](CC)(CC)CCNC(=O)CCCCCCCCCCCCCCC)cc1	99% (active)	99% (active)	99.3% (active)	99% (active)	100% (active)	99.6% (active)	99% (active)	100% (active)	99.5% (active)	99% (active)	99% (active)	99.3% (active)	98% (active)	99% (active)	99.5% (active)	97% (active)	99% (active)	99.3% (active)
O=C(O)c1nc2cc(C(F)(F)F)ccc2nc1Nc1ccc(F)cc1	32%	64%	64%	23%	66%	68.2%	23%	60%	74.7% (active)	20%	57%	79.7% (active)	31%	60%	74.7% (active)	30%	75% (active)	42.9%
c1ccc(N=Nc2ccc3ccccc3c2)cc1	5%	9%	16.1%	16%	10%	11.8%	6%	6%	3.65%	1%	4%	-5.6%	3%	17%	83% (active)	8%	10%	21.8%
Oc1ccc2ccccc2c1.[Cu+2]	1%	20%	98% (active)	-1%	12%	97.2% (active)	-2%	6%	98.4% (active)	-4%	13%	83.2% (active)	2%	8%	94% (active)	0%	33%	98% (active)
O=C1C(Cl)=C(Cl)C(=O)C2CC=CCC12 (stereo not given)	68%	97% (active)	99.3% (active)	92% (active)	99% (active)	99.4% (active)	92% (active)	99% (active)	99.6% (active)	85% (active)	99% (active)	99.1% (active)	91% (active)	99% (active)	99.5% (active)	90% (active)	99% (active)	99.5% (active)
O=C1C=CC(=O)N1c1ccc(-c2ccc(N3C(=O)C=CC3=O)cc2)cc1	41%	68%	48.3%	56%	87% (active)	35.6%	60%	82% (active)	60.6%	18%	57%	27.1%	33%	80% (active)	46%	58%	79% (active)	57.5%
NC1=NCN(C2OC(COCc3ccccc3)C(OCc3ccccc3)C2OCc2ccccc2)C(=O)N1 (stereo not given)	5%	57%	66.5%	8%	28%	45.6%	5%	59%	99.4% (active)	-7%	58%	80.2% (active)	-1%	56%	98% (active)	1%	86% (active)	99% (active)
Clc1cccc2c(-c3ccccc3)c3cccc(Cl)c3cc12	4%	45%	58.8%	3%	50%	39.6%	8%	35%	42.2%	6%	54%	50.9%	-2%	51%	36.2%	1%	68%	91.4% (active)
CCCCCCCCCc1c(O)c(O)c(CCCCCCCCC)c(CCCCCCCCC)c1CCCCCCCCC	1%	27%	54.9%	-11%	30%	-5.95%	-10%	28%	54.9%	33%	55%	49.9%	-6%	87% (active)	55.4%	-6%	38%	85.3% (active)
COc1ccc(/C=C/Cc2cc3c(cc2O)OCO3)cc1	-15%	13%	-4.05%	-2%	-10%	-9.7%	12%	5%	13.1%	3%	-2%	25.8%	-2%	14%	17.2%	-6%	1%	0.85%
